This note sets out measurements from PubChem BioAssay (NCATS).

Structures are written as SMILES. “And” between values parts separate entries of the source, which are not always exact repeats. Equal entries are not always repeated. Unmarked numbers belong to inactive results. Records with an inconclusive call do not appear. The source made the active and inactive calls. Unless noted, the call rests on the fitted dose curve; in most records, active means well fitted curve in the direction sought with a large enough effect; inconclusive means small, poorly fitted or top-dose-only effect, or another doubt; inactive means no such curve, though single readings can be large; an effect the other way counts as inactive or inconclusive.

Assay [1] addresses Cytochrome P450 2C9 (Homo sapiens) (UniProt P11712). In words: qHTS Assay for Inhibitors and Substrates of Cytochrome P450 2C9 (AID 883). Further: nearly all actives have a fitted effect of over 60% in size. Further: potency means the concentration at half of the fitted maximal effect. On activity change, negative = inhibition: on the % scale 0 is the no-effect control and ±100 the full control effect. The method in brief: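 A luminogenic readout tracked human CYP2C9 (10nM) converting deoxyluciferin (100uM, at KM) in 25mM KPO4 during 60 min at 37C with regenerated NADPH. Values normalized to 57uM sulphaphenazole as complete inhibition.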
Assay [2] addresses Cytochrome P450 3A4 (Homo sapiens) (UniProt P08684). Kind of assay: qHTS Assay for Inhibitors and Substrates of Cytochrome P450 3A4 (AID 884). Further: nearly all actives have a fitted effect of over 50% in size. Further: potency means the concentration at half of the fitted maximal effect. On activity change, negative = inhibition: on the % scale 0 is the no-effect control and ±100 the full control effect. The method, boiled down: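 Luminescent readout of luciferin produced by CYP3A4 (20 nM) dealkylation of Luciferin-PPXE, 25 uM (its KM). NADPH-driven reaction ran 60 min at RT after 10 min compound preincubation; data scaled to 57 uM ketoconazole as 100% inhibition.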

Assay [3] addresses Cytochrome P450 2D6 (Homo sapiens) (UniProt P10635). Kind of assay: qHTS Assay for Inhibitors and Substrates of Cytochrome P450 2D6 (AID 891). Further: nearly all actives have a fitted effect of over 60% in size. Further: potency means the concentration at half of the fitted maximal effect. The method in brief:
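Luminescent read-out of luciferin formed by 5 nM human CYP2D6 demethylating 30 uM Luciferin-ME EGE (Km level) over 60 min at room temperature after NADPH regeneration addition. Data normalized to full inhibition by 1.43 uM quinidine.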

The nature of assay [4]: NFAT Signaling Pathway (AID 444; active means well fitted curve in either direction with a large enough effect, not every such curve was filed as active;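 further: carbachol stimulus at about its EC50 of 1 µM final; on the % scale 0 is the no-effect control and ±100 the full control effect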). As to conditions: Jurkat NFAT-bla M1, carbachol, beta-lactamase ratio, 5 h; at 17.2 µM (top of the series) unless noted. The method in brief:
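Jurkat cells carrying an NFAT-driven β-lactamase reporter and co-transfected muscarinic M1 receptor were treated with compound plus carbachol (1 uM final, an EC50 level) for 5 h at 37 °C. CCF4 loading followed for 1 h at RT; 460/530 nm ratio gave %activity.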

A short description of assay [5]: Stat Signaling Pathway (AID 446; active means well fitted curve in either direction with a large enough effect, not every such curve was filed as active;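 further: ME-180 cervical cancer cells given 40 pM IL-6 alongside compound; SIE-controlled beta-lactamase reporter measured as 460/530 nm FRET emission ratio; on the % scale 0 is the no-effect control and ±100 the full control effect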). The method in brief: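 Emission at 460 and 530 nm (excitation 405 nm) reports SIE-controlled beta-lactamase in ME-180 cells. Cells received compound with 40 pM IL-6 for 5 hrs at 37 C; data scaled between 300 pM IL-6 and 125 nM JAK-inhibitor controls.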
Assay [6] can be described thus: Confirmation and Secondary Assay for Modulators of Hemoglobin Beta Chain Splicing at IVS2 654 locus (AID 910).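 Further: per-well total GFP intensity by laser scanning cytometry after 2-day treatment; % of control where 0% means no effect.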 The method, boiled down:
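HeLa cells stably carrying EGFP interrupted by mutant beta-globin IVS2-654 intron (CMV-driven) were treated with compound for 2 days at 37C; corrected splicing was scored as total peak GFP intensity per well (488 nm excitation, 500-520 nm emission).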

The nature of assay [7]: Confirmation and Secondary Assay for Modulators of Hemoglobin Beta Chain Splicing at IVS2 705 locus (AID 930).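 Further: HeLa cells stably expressing the EGFP-705 splicing reporter; GFP fluorescence per well restored by corrected splicing of the IVS2-705 intron in EGFP; % of control where 0% means no effect.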 The method in brief: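 First, HeLa EGFP-705 cells are seeded at 500/well in Optimem with 2% FCS and left overnight. Next, compound or DMSO is added for 2 days. Finally wells are laser-scanned and total peak GFP intensity scored.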
Assay [8] deals with Cytochrome P450 3A4 (Homo sapiens) (UniProt P08684). In words: qHTS Assay for Activators of Cytochrome P450 3A4 (AID 885). Further: nearly all actives have a fitted effect of over 65% in size. The method in brief: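 Activators are scored by enhanced luminescence from CYP3A4 conversion of luciferin-PPXE (25uM, equal to KM) to luciferin, after 60 min at RT with an NADPH-regenerating system.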
A short description of assay [9]: S16 Schwann cell viability assay (CellTiter-Glo assay) (AID 624031).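 Further: native untransfected S16 rat Schwann cells; plate controls were DMSO-treated cells for no effect and cell-free wells for full effect; nearly all actives have a fitted effect of over 70% in size.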 The method, boiled down: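 Counter-screen for cytotoxicity: parental S16 rat Schwann cells lacking the PMP22 reporters, treated 24 h with compound, viability from cellular ATP by CellTiter-Glo luminescence, normalized to DMSO (0%) and no-cell wells.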
A short description of assay [10]: S16 Schwann cell PMP22 intronic element firefly luciferase assay (AID 624032).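 Further: plate controls were DMSO for no effect and PTC124 positive control mean for full effect; nearly all actives have a fitted effect of over 30% in size.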 The method in brief: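 Rat S16 Schwann cells stably carrying a PMP22 intronic element-driven Fluc reporter were seeded overnight, then exposed to compounds for 24 h at 37 °C. Luminescence was normalized to PTC124 (positive control) and DMSO (0% activity).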
A further assay concerns 7G8. Kind of assay: qHTS profiling for inhibitors of Plasmodium falciparum proliferation (AID 504749). Further: nearly all actives have a fitted effect of over 60% in size. Further: potency means the concentration at half of the fitted maximal effect. As to conditions: P. falciparum in erythrocytes, SYBR Green DNA, 72 h; series mostly up to 12.8 µM. The method in brief: (§1)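 Fluorescence of SYBR Green-bound parasite DNA, read at 485/535 nm, served as the growth measure. Infected erythrocytes were cultured with compound 72 h; artemisinin (0.29 uM) and DMSO wells defined the normalization range.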

The subject of the next assay is CP203. The assay is described as above. As to conditions: P. falciparum in erythrocytes, SYBR Green DNA, 72 h; series mostly up to 12.8 µM. The method, boiled down: as §1
The subject of the next assay is CP215. The assay is described as above. As to conditions: P. falciparum in erythrocytes, SYBR Green DNA, 72 h; series mostly up to 12.8 µM. The method, boiled down:
as §1

In the next assay the test system is CP260. The assay is described as above. Conditions: P. falciparum in erythrocytes, SYBR Green DNA, 72 h; series mostly up to 12.8 µM. The method in brief:
as §1

The next assay relates to CP335. Described as above. Conditions: P. falciparum in erythrocytes, SYBR Green DNA, 72 h; series mostly up to 12.8 µM. The method in brief: as §1
In a further assay the test system is DFO2036. The description is as above. As to conditions: P. falciparum in erythrocytes, SYBR Green DNA, 72 h; series mostly up to 12.8 µM. The method, boiled down: as §1
Another assay concerns DIV17. The description is as above. Conditions: P. falciparum in erythrocytes, SYBR Green DNA, 72 h; series mostly up to 12.8 µM. The method in brief: as §1
The next assay relates to GB4. The description is as above. As to conditions: P. falciparum in erythrocytes, SYBR Green DNA, 72 h; series mostly up to 12.8 µM. The method in brief:
as §1

The test system of another assay is ICS. Described as above. As to conditions: P. falciparum in erythrocytes, SYBR Green DNA, 72 h; series mostly up to 12.8 µM. The method, boiled down: as §1
Another assay relates to W2. Described as above. Conditions: P. falciparum in erythrocytes, SYBR Green DNA, 72 h; series mostly up to 12.8 µM. The method in brief:
as §1

Chain of Cytochrome P450 2D6 (Homo sapiens) (P10635 whole entry, looked up): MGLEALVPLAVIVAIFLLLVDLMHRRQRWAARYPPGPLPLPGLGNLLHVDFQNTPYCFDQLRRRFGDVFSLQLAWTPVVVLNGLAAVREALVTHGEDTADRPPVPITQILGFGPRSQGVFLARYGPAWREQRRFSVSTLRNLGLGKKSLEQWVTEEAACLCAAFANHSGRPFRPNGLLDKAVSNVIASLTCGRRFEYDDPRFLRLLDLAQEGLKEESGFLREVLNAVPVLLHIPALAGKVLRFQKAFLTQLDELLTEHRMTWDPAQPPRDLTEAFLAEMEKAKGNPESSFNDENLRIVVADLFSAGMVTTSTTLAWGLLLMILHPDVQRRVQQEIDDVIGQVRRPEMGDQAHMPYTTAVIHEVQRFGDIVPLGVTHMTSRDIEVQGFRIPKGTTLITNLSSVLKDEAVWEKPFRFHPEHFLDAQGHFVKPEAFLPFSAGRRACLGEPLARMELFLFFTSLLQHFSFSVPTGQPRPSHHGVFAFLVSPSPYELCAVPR
Chain of Cytochrome P450 2C9 (Homo sapiens) (P11712 whole entry, looked up): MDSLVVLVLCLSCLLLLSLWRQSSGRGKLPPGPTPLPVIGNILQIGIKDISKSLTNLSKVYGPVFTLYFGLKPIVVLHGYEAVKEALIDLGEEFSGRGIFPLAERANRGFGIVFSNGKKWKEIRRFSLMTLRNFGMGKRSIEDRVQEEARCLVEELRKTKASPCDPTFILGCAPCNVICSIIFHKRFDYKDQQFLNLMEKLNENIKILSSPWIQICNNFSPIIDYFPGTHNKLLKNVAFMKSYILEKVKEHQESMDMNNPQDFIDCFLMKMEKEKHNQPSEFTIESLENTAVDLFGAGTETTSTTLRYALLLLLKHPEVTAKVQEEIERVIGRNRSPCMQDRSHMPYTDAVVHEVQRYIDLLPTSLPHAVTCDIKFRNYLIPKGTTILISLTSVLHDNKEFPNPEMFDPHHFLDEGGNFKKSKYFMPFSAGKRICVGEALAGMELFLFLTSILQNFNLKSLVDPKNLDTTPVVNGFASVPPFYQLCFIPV
Chain of Cytochrome P450 3A4 (Homo sapiens) (P08684 whole entry, looked up): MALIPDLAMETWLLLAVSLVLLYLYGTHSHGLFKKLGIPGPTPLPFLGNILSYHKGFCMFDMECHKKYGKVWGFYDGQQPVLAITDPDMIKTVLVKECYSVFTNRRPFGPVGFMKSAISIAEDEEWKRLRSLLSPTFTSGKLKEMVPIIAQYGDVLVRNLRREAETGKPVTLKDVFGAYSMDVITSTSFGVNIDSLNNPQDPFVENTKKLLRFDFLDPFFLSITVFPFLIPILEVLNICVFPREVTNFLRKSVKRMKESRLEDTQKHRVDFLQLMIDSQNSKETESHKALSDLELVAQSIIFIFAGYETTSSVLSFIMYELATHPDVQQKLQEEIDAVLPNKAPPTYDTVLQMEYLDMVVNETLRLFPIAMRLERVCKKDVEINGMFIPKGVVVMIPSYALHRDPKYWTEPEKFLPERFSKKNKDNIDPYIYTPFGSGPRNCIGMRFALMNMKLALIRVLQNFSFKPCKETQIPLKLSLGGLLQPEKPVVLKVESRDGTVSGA

Turning to `C/C(=C\CNc1ncnc2nc[nH]c12)CO`, the Potency entry in [1], in assay [2] and in assay [3] was “inactive” throughout.

As for `COCCOC(=O)C1=C(C)NC(C)=C(C(=O)OC(C)C)[C@H]1c1cccc([N+](=O)[O-])c1`, the activity change, negative = inhibition in [4] was -10.3%. The call in [5] was inactive.

`COc1cccc(-c2nc(NCCc3c[nH]c4ccc(OC)cc34)c3ccccc3n2)c1`: the Potency in assay [1] was 794 nM (active); in assay [2] it was 2000 nM (active). Moreover, the Potency result in assay [6] and in assay [7] was “inactive” each time.

Take `COc1cc2ccc(=O)oc2c(O)c1O`: the Potency entry in assay [2], in assay [3], in [6] and in assay [7] was “inactive” in each case.

As to `C[C@@H](CN1c2ccccc2Sc2ccccc21)N(C)C`, the compound was called inactive in assay [5]. In addition, the Potency in [3] was 2 µM (active) and 316 nM (active).

With `CC1(C)S[C@@H]2[C@H](NC(=O)[C@@H](N)c3ccccc3)C(=O)N2[C@H]1C(=O)O[C@H]1OC(=O)c2ccccc21`, the Potency in assay [2] was 1580 nM (active). The Potency result (in [8]; in [10]; in the assay with 7G8; in the assay with CP203; with CP215; in the assay on CP260) was “inactive” throughout. Besides, the Potency entry in the assay on CP335, with DFO2036, in the assay with DIV17, in the assay on GB4, in the assay with ICS and in the assay with W2 was “inactive” throughout. Besides, the compound was classed as inactive in assay [9].

For the compound `CN1[C@H](CC(=O)c2ccccc2)CCC[C@H]1C[C@@H](O)c1ccccc1`, the Potency result in [1] and in assay [2] was “inactive” throughout.

For the compound `NCCC(=O)N[C@@H](Cc1cnc[nH]1)C(=O)O`, the Potency entry in [1], in [2] and in assay [3] was “inactive” in each case.

For `O=C(c1cc(C(F)(F)F)cc(C(F)(F)F)c1)N1CCC[C@@]2(CCN(c3ccccn3)C2)C1`, the Potency in assay [2] is 3980 nM (active). In assay [8], the Potency entry is “inactive”.

With `O=c1cc(-c2cccc(O)c2)oc2cc(O)ccc12`, the Potency in assay [1] is 25100 nM (active); in assay [2], 12600 nM (active). Moreover, the Potency result in assay [3] was “inactive”.

Consider `Nc1ncn([C@H]2O[C@@H](CO)[C@@H](O)[C@@H]2O)c(=O)n1`, for which the activity change, negative = inhibition in [4] is -16.5%.

For the compound `COc1ccc2c(c1)N(C[C@@H](C)CN(C)C)c1ccccc1S2`, in assay [5], the result was inactive. For the same compound, the Potency entry (in assay [8]; in the assay on CP203; with CP215; in the assay on CP260; in the assay with CP335; in the assay on DFO2036) was “inactive” throughout. For the same compound, the Potency in assay [3] is 63.1 nM (active); in the assay with 7G8, 3550 nM (active).

In the case of `CCC(C)(C)C(=O)O[C@@H]1C[C@H](C)C=C2C=C[C@H](C)[C@@H](CC[C@H]3C[C@@H](O)CC(=O)O3)[C@H]21`, the activity change, negative = inhibition in [4] is 7.6%. The result in assay [5] and in [9] was inactive. Also, the Potency result (in assay [10]; with CP203; with CP215; in the assay with CP260; in the assay on DFO2036; in the assay on DIV17) was “inactive” each time.
